Here are results for 24 compounds from PubChem BioAssay AID493152 (Sanford-Burnham Center for Chemical Genomics, 2011).

The list shows a part of the results. A number with no mark means an inactive call. Active and inactive are the calls of the source.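 The calls were made as follows: active = inhibition reaching a set limit in any replicate at 20 µM, the limit being 80% of the first screen's; inactive = the rest.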

This assay concerns the target DNA dC->dU-editing enzyme APOBEC-3G (Homo sapiens) (UniProt Q9HC16). Nature of the assay: APOBEC3G deaminase inhibitor retest, confirmation, biochemical, fluorescence, single-stranded DNA substrate, single concentration (AID 493152). The following applies: recombinant A3G ssDNA deaminase, UDG/FAM-TAMRA fluorescence; at 20 µM; active compounds read high.

Chain of DNA dC->dU-editing enzyme APOBEC-3G (Homo sapiens) (Q9HC16 whole entry, looked up): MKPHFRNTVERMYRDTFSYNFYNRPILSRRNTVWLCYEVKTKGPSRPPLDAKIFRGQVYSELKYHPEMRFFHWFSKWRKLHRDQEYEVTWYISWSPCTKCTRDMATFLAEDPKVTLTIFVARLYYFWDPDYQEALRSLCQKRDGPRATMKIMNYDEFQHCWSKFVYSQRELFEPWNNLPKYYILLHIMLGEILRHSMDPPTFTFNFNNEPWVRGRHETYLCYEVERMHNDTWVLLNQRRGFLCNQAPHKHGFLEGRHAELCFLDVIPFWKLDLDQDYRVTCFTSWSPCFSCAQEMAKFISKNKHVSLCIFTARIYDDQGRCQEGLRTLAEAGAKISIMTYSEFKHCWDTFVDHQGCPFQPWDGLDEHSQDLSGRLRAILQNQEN

On to `Cn1c2ccccc2c(=O)c2c(=O)n(Cc3ccco3)c(COc3ccccc3)nc21`, for which the inhibition is 22%.

On to `S=c1[nH]nc(-c2cc(-c3ccccc3)n[nH]2)n1/N=C/c1c2ccccc2cc2ccccc12`, for which the inhibition was 8.05%.

As to `COC(=O)c1cccc(-n2[nH]nnc2=S)c1`, the inhibition was -14.5%.

Consider `C=C(C)C(=O)Nc1cccc(C2=NOC3(C2)C[C@H](C(N)=O)N(C(=O)C(c2ccccc2)c2ccccc2)C3)c1` (some centres undefined), for which the inhibition was 44.3% (active).

In the case of `Fc1ccc(Nc2nnns2)cc1`, the inhibition was 23.7% (active).

Regarding `COc1ccc(OCc2nnc3n2N=C(c2ccccc2)C(CC(=O)O)S3)cc1` (centres undefined), the inhibition was 27.3% (active).

For the compound `CCOc1cc(C(=S)N2CCOCC2)ccc1O`, the inhibition is 65.3% (active).

As to `CC1=C/C(=N\OS(=O)(=O)c2ccccc2)C=CC1=O`, the inhibition was 63.8% (active).

For `S=c1[nH]nc(Nc2ccccc2)s1`, the inhibition was 68.3% (active).

Take `S=c1[nH]nc(-c2ccncc2)n1/N=C/c1ccccc1Cl`: the inhibition was 95.7% (active).

On to `Nc1ccccc1SC(C[N+](=O)[O-])c1ccccc1` (centres undefined), for which the inhibition was 83.4% (active).

For the compound `CCOC(=O)c1sc(=S)n2c1[nH]c(=O)c1ccc(C(=O)OC)cc12`, the inhibition was 7.15%.

In the case of `O=C(Cn1cnc([N+](=O)[O-])n1)NCCc1ccccc1`, the inhibition is 11.3% (active).

In the case of `Cc1ccnc(-n2sc3ccccc3c2=O)n1`, the inhibition is 55.1% (active).

`O=C1CC(Sc2ncn[nH]2)C(=O)N1c1ccccc1` (centres undefined): the inhibition was 40.4% (active).

`COc1ccc(OCc2n[nH]c(=S)n2N)cc1`: the inhibition was 56.2% (active).

`Cc1cc(-c2n[nH]c(=S)n2-c2ccc(C)c(C)c2)no1`: the inhibition is 74.9% (active).

`Cc1noc(C)c1CSc1nc2cc(S(=O)(=O)N3CCOCC3)ccc2o1`: the inhibition was 71.6% (active).

`CCC(CC)c1nnc(NC(=O)C2CCN(C(=O)c3ccco3)CC2)s1`: the inhibition was 24.5% (active).

Turning to `COc1ccccc1-n1c(-c2cc(-c3ccco3)[nH]n2)n[nH]c1=S`, the inhibition was 50.2% (active).

In the case of `S=c1[nH]nc(NCCc2ccccc2)s1`, the inhibition is 81.5% (active).

For `S=c1[nH]nc2c3c4c(sc3ncn12)CCCC4`, the inhibition is 80% (active).

As for `S=c1[nH]nc(-c2ccc(Cl)cc2)n1CC1CCCO1` (centres undefined), the inhibition is 55.9% (active).

As to `Cc1nc2scc(-c3cccs3)c2c(=O)n1N`, the inhibition is 0.32%.

By inhibition is commonly meant the change of the read-out against control, counted positive when it falls.
